# Measured values from article PMC4552634, “A New Set of Chemical Starting Points with Plasmodium falciparum Transmission-Blocking Potential for Antimalarial Drug Discovery” (PLoS ONE, 2015).
# The whole screen tested about 13,000 compounds, of which about 3,200 (25%) showed an effect of 50% or more. The list shows a part of the results.
# System: P. falciparum stage V gametocytes
# Set-up: BacTiter-Glo ATP luminescence viability of purified stage V gametocytes in 384-well plates, per cent inhibition versus DMSO
# Settings: 48 h, 5 µM; inhibitor
row,Structure (SMILES),% Inhibition [%]
1,COc1ccccc1C1CCN(C2CCC(NC(=O)c3ccc4nc(-c5ccc(C)cc5)[nH]c4c3)CC2)CC1 (stereo not drawn) [TCMDC-133556],115.6
2,Nc1ccc(-c2csc(Nc3ccncc3)n2)cc1 [TCMDC-138715],-22.32
3,N=C(N)NN=CC(=O)Nc1cc([N+](=O)[O-])cc([N+](=O)[O-])c1 [TCMDC-137446],15.96
4,Cc1cc2c(cc1C(F)(F)F)N(C(=O)Nc1cc(C(=O)NCCN(C)C)cc(C(F)(F)F)c1)CC2 [TCMDC-139884],20.84
5,O=C(Nc1ccc2c(c1)CN(Cc1ccc(N3CCCC3)o1)CCC2)c1ccoc1 [TCMDC-134723],-9.381
6,CC(O)C1CCCCN1C(=O)c1cccc(-c2ccc(-c3nc4ccccc4[nH]3)s2)c1 (stereo not shown) [TCMDC-132332],27.09
7,COc1ccc(N2CCN(C(CNC(=O)C3CCCCC3)c3ccc4c(c3)OCO4)CC2)cc1 (stereo not drawn) [TCMDC-124312],30.25
8,O=C(Nc1cccc(CN2CCCN(Cc3ccsc3)CC2)c1)c1ccc(Cl)c(Cl)c1 [TCMDC-134581],-57.04
9,Cc1cccn2c(=O)c3cc(C(=O)NCCc4ccccc4)c(=N)n(CCCOC(C)C)c3nc12 [TCMDC-125410],68.18
10,O=C(/C=C/c1ccc(Cl)c(Cl)c1)NCC1CCC(CN2CCC(c3c[nH]c4ccccc34)CC2)CC1 (stereo not shown) [TCMDC-139484],1.039
11,COC(=O)c1cccc(CNCc2ccc(-c3cccc(-c4nc5cccc(C)c5[nH]4)c3)cc2)c1.O=C(O)C(F)(F)F [TCMDC-132948],73.37
12,O=C(NCCN1CCCC1)c1ccc(-c2ccc(-c3nc4ccccc4[nH]3)s2)cc1 [TCMDC-132314],24.13
13,O=C(Nc1cccc(F)c1)NC1CCN(c2ccnc3cc(Cl)ccc23)CC1 [TCMDC-133569],-8.116
14,CCCC(C)Nc1nc(C)cc(N[C@@H](CC(C)C)C(=O)NC2CCCC2)n1 (stereo partly shown) [TCMDC-134895],-73.82
15,O=C(C=Cc1ccc(Cl)c(Cl)c1)NCCCCCN1CCC(CCNS(=O)(=O)c2ccc(F)cc2)CC1 [TCMDC-139585],78.1
16,CS(=O)(=O)Nc1ccc2[nH]cc(C3CCN(CC(O)C4CCN(C(=O)/C=C/c5ccc(Cl)c(Cl)c5)CC4)CC3)c2c1 (stereo not shown) [TCMDC-134176],30.58
17,O=C(NCCc1ccccc1)N(Cc1ccccc1-c1cccc(CNC2CCCC2)c1)C1CCN(Cc2ccccc2)CC1 [TCMDC-140612],64.34
18,Cc1cccc(CN2CCCN(Cc3cccc(C(=O)Nc4ccc(C(C)(C)C)cc4)c3)CC2)c1 [TCMDC-135984],-91.41
19,CCC(CSC1CCCCC1)N(C)CCN(C)C(CC)CSC1CCCCC1 (stereo not shown) [TCMDC-131456],101.8
20,N#Cc1ccc(-n2cc(C(=O)Nc3ccc4c(c3)CCN(C3CCC3)CC4)c(C(F)(F)F)n2)cc1 [TCMDC-136080],23.35
21,Cc1cc(C2CCN(CCCCNC(=O)c3ccc(-c4ccc(C(F)(F)F)cc4)cc3)CC2)c(C)cc1OCCO [TCMDC-138798],-10.99
22,Nc1ccc2[nH]cc(C3CCN(CCC4CCN(C(=O)/C=C/c5ccc(Cl)c(Cl)c5)CC4)CC3)c2n1 [TCMDC-140062],107.7

row,Structure (SMILES),% Inhibition [%]
1,COc1ccc2c(NN=Cc3ccncc3)ccnc2c1 [TCMDC-142030],-7.897
2,C#CCCC(=O)Nc1cccc(-c2cccc(-c3nc4c(C)cccc4[nH]3)c2)c1 [TCMDC-136857],61.5
3,COc1ccc(NC(=O)Nc2cccc(-c3ccncc3)c2)cc1N1CCN(C)CC1 [TCMDC-139111],12.5
4,CC(Nc1ncc(-c2ccsc2)c(-c2nccs2)n1)c1ccc2c(c1)OCCO2 (stereo not shown) [TCMDC-125367],-15.14
5,COc1ccc(NC(=O)CCNc2cc(C)nc(NCCc3ccc(F)cc3)n2)cc1 [TCMDC-134864],55.47
6,Cc1cccc2[nH]c(-c3cccc(-c4ccc(NC(=O)Nc5ccc(Cl)c(Cl)c5)cc4)c3)nc12 [TCMDC-133275],-0.4815
7,CCCCCCNc1c2ccccc2nc2ccccc12 [TCMDC-123957],-50.01
8,O=C(N[C@@H](Cc1ccccc1)[C@H](O)CNCCC(F)(F)F)c1cccc(OCC2CC2)c1 [TCMDC-136610],48.68
9,COc1ccc(NC(=O)NC2CCN(c3ccnc4ccccc34)C2)cc1 (stereo not shown) [TCMDC-133575],3.669
10,CC1(C)N=C(N)N=C(N)N1OCCCOc1c(Cl)cc(Cl)cc1Cl [TCMDC-131623],-2.968
11,CC(C)N1CCC(N(Cc2ccc(-c3ccc(C(F)(F)F)cc3)cc2)C(=O)Cn2c(SCc3cccc(F)c3F)cc(=O)c3c2CCC3)CC1 [TCMDC-141320],98.3
12,CC(C)CNCc1cccc(-c2ccc(CNC3CCN(Cc4ccccc4)CC3)cc2)c1 [TCMDC-140487],103
13,CN(CCNCc1ccc(-c2cccc(-c3nc4ccccc4[nH]3)c2)cc1)S(C)(=O)=O.O=C(O)C(F)(F)F [TCMDC-132561],23.76
14,CCNc1cc(C(=O)N[C@@H](Cc2ccc(Cl)cc2)[C@H](O)CNC2CCCCC2)cc(N2CCCCS2(=O)=O)c1 [TCMDC-135201],29.54
15,C(=N\Nc1nccc2sc(-c3cccnc3)cc12)/c1ccncc1 [TCMDC-135305],-45.13
16,CC(C)c1ccc(S(=O)(=O)N(c2ccc3c(c2)OCO3)C2CCN(Cc3ccccc3)C2)cc1 (stereo not shown) [TCMDC-134099],-69.31
17,Fc1ccc2nc(-c3cccc(-c4cccc(CNCc5ccccc5)c4)c3)[nH]c2c1 [TCMDC-132699],-56.67
18,CCC[C@@H]([C@@H](CC1CCC(C)CC1)C(=O)N[C@@H](CCCCNC(=O)c1ccccn1)C(=O)Nc1nccs1)N(O)C=O (stereo partly shown) [TCMDC-138151],22.92
19,Nc1nc(N)c2c(ccc3nn(Cc4cccnc4)cc32)n1 [TCMDC-137968],-0.02415
20,CC(C)CCCC(C)(C)NC[C@@H](O)[C@H](Cc1ccccc1)NC(=O)c1cccc(CCC2CC2)c1 [TCMDC-136602],71.1
21,c1ccc(CN2CCC(NCc3ccc(-c4ccc(CNC5CCCC5)cc4)cc3)CC2)cc1 [TCMDC-140492],108.5
